ATG4B inh – blocks human ATG4B protease cleavage of LC3 substrate. AID 504462. ATG4B cleavage of LC3-PLA2, NBD-HPC fluorescence, 1 h. inhibition, % at 8.33 µM. 340,000 compounds, 0.51% hits. Q9Y4P1; in the data active = inhibition above about 40%
PAFAH1B2 inh – inhibitors of human PAFAH1B2; P68402; recombinant PAFAH1B2, FP-rhodamine activity probe, fluorescence polarization; inhibition, % at 3.39 µM; 340,000 compounds, 1.2% hits; AID 492953;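 active = inhibition above the mean of all tested compounds plus 3 SD, cut at about 24% in these data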;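 note: 0% = enzyme with DMSO and 100% = wells lacking PAFAH1B2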
Target sequence (P68402 whole entry, looked up): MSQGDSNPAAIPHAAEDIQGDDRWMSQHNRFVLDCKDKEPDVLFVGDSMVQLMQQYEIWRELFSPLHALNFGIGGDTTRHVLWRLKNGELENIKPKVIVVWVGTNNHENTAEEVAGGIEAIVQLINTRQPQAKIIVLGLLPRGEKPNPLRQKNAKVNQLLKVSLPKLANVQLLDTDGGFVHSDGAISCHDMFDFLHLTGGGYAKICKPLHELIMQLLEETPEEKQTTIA
PAFAH2 inh – PAFAH2 (human) inhibition. Q99487. recombinant PAFAH2, FP-rhodamine activity probe, fluorescence polarization. inhibition, % at 3.39 µM. 340,000 compounds, 0.99% hits. AID 492956;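 active = inhibition above the mean over all tested compounds plus 3 SD, cut at about 30% in these data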;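 note: inhibitors block probe labeling of enzyme so polarization drops; 0% = enzyme with DMSO and 100% = wells lacking PAFAH2 protein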
pPAFAH FP inh – inhibitors of human plasma PAF acetylhydrolase (pPAFAH); Q13093; 330,000 compounds, 1.5% hits; recombinant pPAFAH, FP-rhodamine probe fluorescence polarization; AID 463082; inhibition, % at 3.39 µM;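 active = inhibition above the mean inhibition across the screen plus 3 SD, cut at about 25% in these data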;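 note: inhibitors block binding of the rhodamine activity-based probe so polarization drops; 0% = enzyme with DMSO and 100% = wells lacking pPAFAH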
DAGLB inh – blocks human DAGLB lipase activity; Q8NCG7; AID 504411; 340,000 compounds, 0.059% hits; HEK293T DAGLB membrane lysate, EnzChek fluorogenic substrate; inhibition, % at 5.17 µM; in the data active = inhibition above about 34%;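 note: 0% = enzyme with vehicle and 100% = wells lacking enzyme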
PAFAH1B3 inh – PAFAH1B3 (human) inhibition. 340,000 compounds, 0.28% hits. recombinant PAFAH1B3, FP-rhodamine probe, fluorescence polarization. Q15102. AID 492972. inhibition, % at 3.39 µM;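 active = inhibition above the screen-wide average of all tested compounds plus 3 SD, cut at about 25% in these data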;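 note: 0% = enzyme with DMSO only and 100% = wells lacking PAFAH1B3 protein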
Starred values were filed as active, the others as inactive; / = no result given. An excerpt weighted towards active compounds, which were near 3% of everything screened.

SMILES	ATG4B inh	PAFAH1B2 inh	PAFAH2 inh	pPAFAH FP inh	DAGLB inh	PAFAH1B3 inh
O=C(O)CCC(=O)N1CCc2cc(S(=O)(=O)NC3CCCC3)ccc21	-15	6	-2	-1	-1	10
CCC(=O)NC(c1ccc(Cl)cc1Cl)c1ccc2cccnc2c1O (stereo not drawn)	-2	0	6	27*	14	14
COc1cc(OC)c(NC(=O)C2CC(=O)N(c3ccc4c(c3)OCCO4)C2)cc1Cl (stereo not drawn)	-6	1	4	-1	2	0
COC(=O)CCSc1cc(NCCOC(C)=O)c([N+](=O)[O-])c2nonc12	12	4	2	3	-1	-9
COc1ccc(C(=O)N(C)Cc2cnn(Cc3ccccc3)c2)cc1S(=O)(=O)N1CCOCC1	1	5	10	-1	-2	6
CCCc1cc(=O)[nH]c(SCC(=O)NC2CCCc3ccccc32)n1 (stereo not drawn)	-7	26*	1	-1	2	-3
CCCCN(C(=O)C(C)Oc1ccc(Br)cc1)c1c(N)n(CC(C)C)c(=O)[nH]c1=O (stereo not drawn)	-5	-6	5	-3	-7	-4
O=C(NNC(=O)C12CC3CC(CC(C3)C1)C2)c1ccccc1O	-3	36*	63*	5	6	14
Clc1ccc(Cn2c(/C=C/c3ccco3)nc3ccccc32)cc1	7	-8	-1	33*	4	-11
CCOC(CCn1c(SCc2ccc([N+](=O)[O-])cc2)nc2ccccc2c1=O)OCC	16	-2	2	0	-8	0
Cc1cccc(C(=O)Nc2nnc(SCC(=O)NCc3ccco3)s2)c1	-2	8	4	1	2	11
O=C(C1CC1)N1CCc2sccc2C1c1ccc(Cl)cc1 (stereo not drawn)	11	12	3	5	-2	6
CC(=O)c1cccc(NC(=O)c2cc(=O)[nH]c3ccc(S(=O)(=O)N4CCOCC4)cc23)c1	-1	-4	-5	1	5	1
Oc1ccc(C=NNc2nc3ccccc3s2)c(O)c1	-8	17	19	/	4	25
CCc1ccc(S(=O)(=O)/N=C2\C=CC(=O)c3ccccc32)cc1	/	/	/	40*	/	/
O=S1(=O)CCOC[C@H](c2ccccc2)N1Cc1ccccc1F	8	29*	-5	3	-6	3
O=S1(=O)c2ccccc2N=NN1Cc1cc(Cl)cc(Cl)c1	/	/	/	33*	/	/
O=C(CSc1nc2ccccc2o1)NCC1CCCO1 (stereo not drawn)	1	24*	32*	2	1	21
COc1ccc(-c2cn(Cc3ccc(C(N)=O)cc3)c(-c3ccncc3)n2)cc1	-5	2	2	4	-2	-4
O=C(COC(=O)/C=C/c1ccc(OC(F)F)cc1)Nc1ccc(N2CCOCC2)cc1	-2	3	2	8	2	4
CCC(Sc1nc(-c2cccc(OC)c2)c(C#N)c(=O)[nH]1)C(=O)Nc1nnc(C(C)C)s1 (stereo not drawn)	8	35*	0	0	11	-4
Cc1cc(NCCc2ccc(Cl)cc2)n2ncnc2n1	0	24*	-3	4	-3	-3
CCCCC(=O)c1c(O)c2ccccc2oc1=O	0	-1	1	11	-1	6
O=C(COC(=O)Cc1ccsc1)NC1CCCCCC1	-12	11	14	30*	-1	4
COc1cc(CCC(=O)NNC(=O)c2cccc(Cl)c2)cc(OC)c1OC	-6	0	-3	1	-3	1
SMILES	ATG4B inh	PAFAH1B2 inh	PAFAH2 inh	pPAFAH FP inh	DAGLB inh	PAFAH1B3 inh
Cc1nc(-c2ccc(NC(=O)c3ccc(Br)o3)cc2)cs1	-2	-1	-4	1	-2	3
CNC(=O)C(=O)Nc1nc(C23CC4CC(CC(C4)C2)C3)cs1	-1	26*	5	-5	0	10
CCOc1ccc(NS(=O)(=O)c2ccc(C(=O)N3CC(C)OC(C)C3)cc2)cc1 (stereo not drawn)	-1	-3	-3	29*	-1	6
C[C@@H]1O[C@@H](OC[C@H]2O[C@@H](Oc3cc(O)c4c(=O)cc(-c5ccc(O)c(O)c5)oc4c3)[C@H](O)[C@@H](O)[C@@H]2O)[C@H](O)[C@H](O)[C@H]1O	-6	75*	23	15	-1	87*
Cc1cc(CSCc2ccc(Cl)cc2)no1	3	27*	0	3	-9	-3
Cc1c(C)c2cc(Cl)c(O)c(CN(C)C)c2oc1=O	12	0	0	0	-2	3

Bioassay records deposited in PubChem by several laboratories.
